Bioassay records: PubChem, National Center for Advancing Translational Sciences (NCATS)
Giardia FBPA inh: blocks Giardia fructose-bisphosphate aldolase activity; A8B2U2; Potency, µM (doses to about 59.6 µM), for the others: at the highest dose activity, negative = inhibition, usual class: inhibitors; purified Giardia FBPA; AID 2451; 290,000 tested, 0.71% active; further: potency means the concentration at half of the fitted maximal effect; nearly all actives have a fitted effect of over 55% in size
Target sequence (A8B2U2 whole entry, looked up): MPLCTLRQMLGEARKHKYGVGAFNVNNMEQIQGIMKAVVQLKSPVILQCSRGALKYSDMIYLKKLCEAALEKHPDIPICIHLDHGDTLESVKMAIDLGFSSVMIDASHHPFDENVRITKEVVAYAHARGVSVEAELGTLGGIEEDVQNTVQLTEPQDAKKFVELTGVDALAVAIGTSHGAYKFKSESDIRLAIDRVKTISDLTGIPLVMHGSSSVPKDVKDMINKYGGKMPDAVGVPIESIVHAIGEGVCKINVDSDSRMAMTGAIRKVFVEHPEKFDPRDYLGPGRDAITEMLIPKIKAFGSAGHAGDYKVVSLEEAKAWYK
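Giardia FBPA (40 nM reagent) was preincubated 10 min at RT with compound (up to 57.5 uM final), then substrate plus GAPDH/TPI/NAD/arsenate coupling system with diaphorase/resazurin was added; resorufin fluorescence (525/598 nm) was read after 20 min.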
FMDV antiviral: foot and mouth disease virus antiviral activity; FMDV antiviral cell-based qHTS; 410,000 tested, 1.2% active; Potency, µM (series often up to 57.9 µM), for inactives: at the highest dose activity change, negative = inhibition, actives largely listed as inhibitors; calls by dose curve; tested in HEK293T cells; further: read-out not given here; potency means the concentration at half of the fitted maximal effect; nearly all actives have a fitted effect of over 45% in size
Sm TGR block: S. mansoni TGR enzyme inhibition. AID 485364. Q962Y6. purified TGR, DTNB reduction, TNB absorbance 405 nm. 360,000 tested, 3% active. Potency, µM (series often up to 114 µM), without a hit: top-dose activity change, negative = inhibition, usual class: inhibitors; further: potency means the concentration at half of the fitted maximal effect; nearly all actives have a fitted effect of over 60% in size
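TGR 20 nM + NADPH 100 uM (dispensed conc.), cpd preinc 15 min RT; start with NADPH (500 uM addition) then DTNB (15 mM addition). Kinetic TNB absorbance, 405 nm filter. Four-parameter Hill fit across titration.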
Tb PYK inh: blocks Trypanosoma brucei pyruvate kinase; Q57TT1; TbPYK enzyme, Kinase-Glo Plus ATP luminescence, 45 min; Potency, µM (top dose mostly 76.8 µM), for inactives: top-dose activity, negative = inhibition, hits mostly inhibitors; 410,000 tested, 0.12% active; AID 624173; further: potency means the concentration at half of the fitted maximal effect; nearly all actives have a fitted effect of over 50% in size
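Luminescent Kinase-Glo Plus end-point after 45 min room-temperature reaction of T. brucei pyruvate kinase started with 130 uM ADP (final). Buffer TEA 50 mM pH 7.2 with KCl, MgCl2, BSA, Tween-20; titration-based qHTS with fitted concentration-effect curves.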
RE007 growth inh: less growth of the S. pombe RE007 Vpr strain | Potency, µM (highest dose often 92.2 µM), without a hit: top-dose activity change, negative = less growth, most hits filed as inhibitors | 360,000 tested, 0.21% active | S. pombe RE007 Vpr strain, BacTiter-Glo ATP luminescence, 24 h; active means well fitted falling curve with a large enough effect; inconclusive means small, poorly fitted or top-dose-only effect; inactive means no such curve, though single readings can be large or run the other way; further: potency means the concentration at half of the fitted maximal effect; nearly all actives have a fitted effect of over 50% in size
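Fission yeast strain RE007, carrying one chromosomally integrated HIV-1 vpr copy, was seeded at OD 0.01 in PMG+AL medium with 23 nL pinned compound. After 24 h at 30 °C and 99% humidity, viability was read by BacTiter-Glo luminescence.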
HCMV antiviral: human cytomegalovirus inhibition; HFF cells, HCMV-luciferase reporter, 72 h; stronger effect = lower value; activity change, negative = inhibition, % at 57.5 µM; 410,000 tested, 4.5% active; in the data active means activity change below about -60%; inconclusive means no clear call, values can overlap the other calls; inactive means above about -39%
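HFF cells seeded 16 h at 37C, treated with compounds, infected with luciferase-reporter HCMV at MOI 1 PFU/cell; luciferase read at 72 h post infection, normalized to buffer-only and Salinomycin controls.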
Numbers without * were called inactive; [ ] = remark or other dose. The list is not random: actives were taken first. Their share in the collection is about 7.7%. Unless noted, the call rests on the fitted dose curve; in most records, active means well fitted curve in the direction sought with a large enough effect; inconclusive means small, poorly fitted or top-dose-only effect, or another doubt; inactive means no such curve, though single readings can be large; an effect the other way counts as inactive or inconclusive. On the % scale 0 is the no-effect control and ±100 the full control effect.

How did CC(NC(=O)C(NC(=O)OCc1ccccc1)C(C)O)C(=O)OCc1ccccc1 (stereo unspecified) do in these assays?
HCMV antiviral: 13

What do the screens show for `Cn1nnnc1Sc1ncnc2scc(-c3ccc([N+](=O)[O-])cc3)c12`?
FMDV antiviral: 11µM*; Sm TGR block: inconclusive; Tb PYK inh: -11%; HCMV antiviral: -100*

How did C=CCn1c(SCC(=O)c2ccc(OC)cc2)nnc1-c1cc2cccc(OC)c2o1 do in these assays?
Giardia FBPA inh: 0%; FMDV antiviral: 0%; Sm TGR block: 6%; Tb PYK inh: -21%; RE007 growth inh: 3%; HCMV antiviral: 9

What do the screens show for `O=C(/C=C/c1ccc(Br)o1)OCc1nc2ccsc2c(=O)[nH]1`?
FMDV antiviral: -23%; Sm TGR block: 45µM*; Tb PYK inh: 5%; RE007 growth inh: 1%

How did O=C(c1cccc([N+](=O)[O-])c1)N1c2nc(-c3ccco3)nn2C2(CCCCC2)[C@@H]2CCCC[C@@H]21 do in these assays?
FMDV antiviral: -21%; Sm TGR block: inconclusive; Tb PYK inh: -6%; HCMV antiviral: -77*

What do the screens show for `COC(=O)c1c(NC(=O)COc2ccc(C)cc2Br)sc2c1CCCC2`?
FMDV antiviral: -12%; Sm TGR block: -1%; Tb PYK inh: -3%; HCMV antiviral: 18

Results for CCOC(=O)COc1ccc(C2C(C(=O)OC)=C(C)NC3=C2C(=O)c2ccccc23)cc1Cl (stereo unspecified) ?
FMDV antiviral: -14%; Sm TGR block: 6%; Tb PYK inh: -12%; HCMV antiviral: -102*

How did Nc1ccc(Nc2ccccc2)c(Cl)c1 do in these assays?
Giardia FBPA inh: -2%; FMDV antiviral: 28%; Sm TGR block: 11µM*; Tb PYK inh: -1%; RE007 growth inh: 117%; HCMV antiviral: -1

How did Cc1ccc(C(=O)N/C(=C/c2ccco2)C(=O)N2CCC(C)CC2)cc1 do in these assays?
Giardia FBPA inh: -16%; FMDV antiviral: 14%; Sm TGR block: 50µM*; Tb PYK inh: -6%; RE007 growth inh: 1%; HCMV antiviral: 9

What do the screens show for `N#CCCCS(=O)(=O)c1ccccc1`?
Giardia FBPA inh: 0%

How did COc1ccc(-c2cc(=O)oc3c(O)c(O)ccc23)cc1 do in these assays?
Giardia FBPA inh: inconclusive; FMDV antiviral: 0%; Sm TGR block: -19%; Tb PYK inh: -6%; RE007 growth inh: 13%; HCMV antiviral: 78

How did COC(=O)c1nnc(C(=O)N(C)Cc2ccccc2)c2[nH]c3ccccc3c12 do in these assays?
Giardia FBPA inh: -3%

Results for O=C(Cc1ccc(NC(=O)C2CCCN(C(=O)c3ccccc3)C2)cc1)Nc1cccc(C(=O)N2CCCC2)c1 (stereo unspecified) ?
HCMV antiviral: 32

How did O=C1C(=Cc2ccco2)CCCC1=Cc1ccco1 do in these assays?
FMDV antiviral: 21%; Tb PYK inh: -12%; RE007 growth inh: -6%; HCMV antiviral: 8

Results for CC1=Nc2cc(C(=O)NCCCOC(C)C)ccc2Sc2ccccc21 ?
Giardia FBPA inh: 9%; FMDV antiviral: 8%; Sm TGR block: 0%; Tb PYK inh: 3%; RE007 growth inh: 2%; HCMV antiviral: active

What do the screens show for `O=C(NC(=S)Nc1ccc(CN2CCOCC2)cc1)c1ccco1`?
Giardia FBPA inh: -10%; FMDV antiviral: 31%; Sm TGR block: 32µM*; Tb PYK inh: -4%; RE007 growth inh: 4%; HCMV antiviral: 52

What do the screens show for `O=C(Nc1nccs1)C1CC(=O)N(c2ccc(F)cc2)C1` (stereo unspecified)?
Giardia FBPA inh: 4%; FMDV antiviral: 3%; Sm TGR block: 6%; Tb PYK inh: -11%; RE007 growth inh: 2%; HCMV antiviral: 17

How did COC1CCN(C(=O)c2ccc3oc(Cc4ccc(Cl)cc4)nc3c2)CC1 do in these assays?
Giardia FBPA inh: 7%; FMDV antiviral: 7%; Sm TGR block: -1%; Tb PYK inh: 2%; RE007 growth inh: 6%; HCMV antiviral: -39

What do the screens show for `C/C(=N\NC(=S)Nc1cccc(C)c1)c1ccco1`?
Giardia FBPA inh: 1%; FMDV antiviral: 23%; Sm TGR block: inconclusive; Tb PYK inh: -8%; RE007 growth inh: -23%; HCMV antiviral: 42

What do the screens show for `COC(=O)c1cc2c(c3c4cc(OC)ccc4n(S(C)(=O)=O)c13)C(=O)N(C)C2`?
HCMV antiviral: -20

Results for Cc1ccc(NC(=O)c2cc(-c3cc(Cl)ccc3C)n[nH]2)cc1NS(C)(=O)=O ?
FMDV antiviral: 25µM*; Tb PYK inh: 5%; RE007 growth inh: -10%; HCMV antiviral: -83*

Results for O=C(C1=C(O)C(=O)N(CCCN2CCOCC2)C1c1ccncc1)c1cc2ccccc2o1 (stereo unspecified) ?
Giardia FBPA inh: 5%; Sm TGR block: 45µM*

How did CCCN(CC(=O)Nc1ccccc1C)C(=O)CCl do in these assays?
Giardia FBPA inh: -4%; FMDV antiviral: 13µM*; Sm TGR block: 14µM*; Tb PYK inh: 4%; RE007 growth inh: 1%; HCMV antiviral: -99*

What do the screens show for `O=C(N/N=C/c1ccccc1C(=O)O)C(=O)N1CCCCC1`?
Giardia FBPA inh: 1%; FMDV antiviral: 15%; Tb PYK inh: -3%; RE007 growth inh: 6%; HCMV antiviral: 5

How did CC(C)c1ccccc1NC(=S)NC(C)c1ccccc1 (stereo unspecified) do in these assays?
Giardia FBPA inh: 6%; FMDV antiviral: -6%; Sm TGR block: 0%; Tb PYK inh: 3%; RE007 growth inh: 16%; HCMV antiviral: -87*

Results for Oc1ccc(CN2CCc3ccccc3C2)c2cccnc12 ?
Giardia FBPA inh: inconclusive; FMDV antiviral: -29%; Sm TGR block: 32µM*; Tb PYK inh: 4%; RE007 growth inh: inconclusive; HCMV antiviral: -99*

Results for CN(C)S(=O)(=O)c1cccc(C(=O)NC2CCSc3ccccc32)c1 (stereo unspecified) ?
FMDV antiviral: 18%; Sm TGR block: -5%; Tb PYK inh: 5%; RE007 growth inh: 6%; HCMV antiviral: -11

What do the screens show for `CCOC(=O)C1CCCN(C(=O)c2ccc3c(c2)sc2nc(-c4ccc(C)cc4C)cn23)C1` (stereo unspecified)?
FMDV antiviral: inconclusive; Sm TGR block: inconclusive; Tb PYK inh: -5%
